Measured values reported in PubChem BioAssay (NCATS).
Records with an inconclusive call do not appear. Values without a mark were called inactive. Calls of active or inactive are those of the source. Calls come from the whole dose curve; as a rule, active = well fitted cell-killing curve with a large enough effect; inconclusive = small, poorly fitted or top-dose-only effect, or effect the other way; inactive = no such curve, though single readings can be large or run the other way.

assay: Quantitative High-Throughput drug screen in 47 multiple myeloma cell lines against the NCATS MIPE library collection: XG1_PLB cell viability assay (AID 1919866); conditions: CellTiter-Glo ATP, 48 h; series mostly up to 45.8 µM; viability: at the top concentration; note: nearly all actives have a fitted effect of over 35% in size
In short: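 Inhibition of viability over 48 h was scored by ATP content (CellTiter-Glo) in 500-cell wells. Zero and full viability were defined by media-only and DMSO-only wells.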
Potency is the fitted concentration of half-maximal effect.

| Structure (SMILES) | viability | Potency |
| --- | --- | --- |
| C1=C2CCCN[C@H]2[C@@H]2C[C@H]1[C@@H]1CCCCN1C2 | 94.4% | – |
| Clc1ccccc1C(c1ccccc1)(c1ccccc1)n1cccn1 | 115% | – |
| C[C@@H]1CC[C@H]2[C@@H](C)C(=O)O[C@@H]3O[C@@]4(C)CC[C@H]1[C@]32OO4 | – | 5900 nM (active) |
| CO[C@H]1CCC(O[C@H]2C[C@H]([C@]3(C)CC[C@]4(C[C@H](O)[C@@H](C)[C@@H]([C@@H](C)C=C(C)C(=O)[C@H](C)C[C@H](C)C(=O)O)O4)O3)O[C@]3(O[C@@H]([C@H]4O[C@@](O)(CO)[C@H](C)C[C@H]4C)C[C@H]3C)[C@H]2C)O[C@H]1C (some centres undefined) | – | 1180 nM (active) |
| O=c1[nH]c2ccc(Cl)cc2c(N[C@@H]2CN3CCC2CC3)c1-c1nc2ccccc2[nH]1 | – | 264 nM (active) |
| COc1ccc(N(C(=O)Oc2c(C)cccc2C)c2ccnc(Nc3ccc(N4CCN(C)CC4)cc3)n2)c(OC)c1 | – | 296 nM (active) |
| C[C@@H]1[C@H](O)[C@@H](C)C=CC=CCCC=CC=CC=CC=C[C@H](O[C@H]2O[C@@H](C)[C@H](O)[C@@H](N)[C@@H]2O)CC2O[C@](O)(C[C@@H](O)[C@H](O)CC[C@@H](O)C[C@@H](O)C[C@@H](O)CC(=O)O[C@H]1C)C[C@H](O)[C@H]2C(=O)O | 119% | – |
| C[C@]12COC(=O)C[C@@H]1CC[C@@H]1[C@H]2CC[C@@]2(C)[C@H]1CC[C@]2(C)O | 125% | – |
| C=C[C@@H]1CN2CCC1C[C@@H]2[C@@H](O)c1ccnc2ccccc12 (some centres undefined) | – | 23500 nM (active) |
| C[C@H]1CCCC=CC2C[C@H](O)C[C@@H]2[C@H](O)C=CC(=O)O1 (some centres undefined) | 6.33% | – |
| CC1=C(O)C(=O)C=C2C1=CC=C1[C@@]2(C)CC[C@@]2(C)[C@@H]3C[C@](C)(C(=O)O)CC[C@]3(C)CC[C@]12C | – | 590 nM (active) |
| CCN1CCN(C(=O)Cc2ccc(Nc3ncc(F)c(Nc4ccc(C(=O)Nc5ccccc5Cl)cc4)n3)cc2)CC1 | – | 1180 nM (active) |
| O=S(=O)(F)Cc1ccccc1 | – | 235 nM (active) |
| CC(C)[C@]12O[C@@H]1[C@@H]1O[C@]13[C@]1(O[C@H]1C[C@@H]1C4=C(CC[C@@]13C)C(=O)OC4)[C@H]2O | 3.41% | – |
| O=c1[nH]c2ccccc2n1C1CCN(Cc2ccc(-c3[nH]c4cc5ncnc5cc4nc3-c3ccccc3)cc2)CC1 | – | 7430 nM (active) |
| O=C(Nc1ccncc1)C(=O)c1cn(Cc2ccc(Cl)cc2)c2ccccc12 | – | 6.6 nM (active) |
| CSCC[C@@H](NC(=O)[C@@H](Cc1ccccc1)NC(=O)CNC(=O)CNC(=O)[C@@H](N)Cc1ccc(O)cc1)C(=O)O | 123% | – |
| COCC1(CO)C(=O)C2CCN1CC2 (centres undefined) | – | 20900 nM (active) |
| c1ccc2c(CN3CCNCC3)cccc2c1 | 105% | – |
| C=C[C@@H]1CN2CCC1C[C@H]2[C@H](O)c1ccnc2ccccc12 (some centres undefined) | – | 16600 nM (active) |
| CCc1c(C(=O)C(N)=O)c2c(OCC(=O)O)cccc2n1Cc1ccccc1 | 95.4% | – |
| C=CCON=C(C[C@H]1O[C@@H]2O[C@]3(C)CC[C@@H]4[C@H](C)CC[C@@H]([C@H]1C)[C@@]24OO3)[C@H]1O[C@@H]2O[C@]3(C)CC[C@H]4[C@H](C)CC[C@@H]([C@@H]1C)[C@@]24OO3 | – | 418 nM (active) |
| COc1ccc2c(c[n+](C)c3c4cc5c(cc4ccc23)OCO5)c1OC | – | 2640 nM (active) |
| COc1cccc2c1[C@]13CCN(CC4CC4)[C@H](C2)[C@]1(OC)CCC(=O)C3 | 100% | – |
| Cc1[nH]nc2ccc(-c3cncc(OC[C@@H](N)Cc4c[nH]c5ccccc45)c3)cc12 | – | 235 nM (active) |
| CC(C)(O)C=CC(=O)[C@](C)(O)[C@H]1[C@H](O)C[C@]2(C)[C@@H]3CC=C4[C@@H](C=C(O)C(=O)C4(C)C)[C@]3(C)C(=O)C[C@@]12C | – | 41.8 nM (active) |
| CC[C@@H]1[C@@H](C)O[C@@](O)([C@@H](C)[C@H](O)[C@H](C)[C@H]2OC(=O)C=CC=C[C@@H](C)[C@@H]([C@@H](C)[C@@H](O)[C@H](C)[C@@]3(O)C[C@H](O[C@H]4C[C@H](O)[C@H](O)[C@H](C)O4)[C@H](CC)[C@@H](C)O3)OC(=O)C=CC=C[C@@H]2C)C[C@H]1O[C@H]1C[C@H](O)[C@H](O)[C@H](C)O1 | – | 469 nM (active) |
| CC[C@@]1(O)C(=O)OCc2c1cc1n(c2=O)Cc2cc3ccccc3nc2-1 | – | 33.2 nM (active) |
| CCOC(=O)Nc1ccc(NCc2ccc(F)cc2)cc1N | – | 13200 nM (active) |
